Measured values as given in PubChem BioAssay AID652172 (National Center for Advancing Translational Sciences (NCATS), 2013).
This is one part of the list. Results filed as inconclusive are left out. Activity calls are given as the source filed them. The call rests on the fitted dose curve; in most records, active means well fitted inhibition curve with a large enough effect; inconclusive means small, poorly fitted or top-dose-only effect; inactive means flat fitted curve, though single readings scatter.

Each compound was assayed against Ubiquitin carboxyl-terminal hydrolase 2 (Homo sapiens) (UniProt O75604) (assay: Confirmation Assay for Inhibitors of Ubiquitin-specific Protease USP2a Using CHOP2 as the Reporter: K633). Settings: USP2 cleavage of DiUb K63-3IQF, fluorescence kinetic.
From the text: Homeostasis of cellular proteins is maintained through a combination of synthesis and degradation. The pathway that accounts for the majority of protein degradation is the ubiquitin-proteasomal pathway. Ubiquitin (Ub) is highly conserved in all cells and the generation of a multi-Ub chain typically targets proteins for degradation by the proteasome. However, ubiquitination is highly reversible and dynamic. Deubiquitination, the reverse process, is catalyzed through the action of enzymes referred to as isopeptidases or deubiquitinating enzymes (DUBs). This group of enzymes is collectively responsible for maintaining adequate pools of free ubiquitin and regulating the ubiquitination status of cellular proteins. The class of DUBs referred to as the ubiquitin-specific proteases (USP) family functions endoproteolytically to cleave Ub chains from a wide range of protein substrates. […] Confirmed qHTS active compounds were tested in an orthogonal USP2 assays utilizing a di-ubiquitin substrate labeled with a quencher on one ubiquitin and a fluorescent compound on the other, i.e. the substrate has internally quenched fluorescence or IQF (Lifesensors). In the presence of active USP2, the diubiquitin (DiUb) is cleaved and the fluorescence at 598 nm increases. […] Upon inhibition of USP2, the fluorescence signal from cleaved substrate increases less over time than in the absence of an inhibitor. […]

Ubiquitin carboxyl-terminal hydrolase 2 (Homo sapiens), sequence (O75604 whole entry, looked up): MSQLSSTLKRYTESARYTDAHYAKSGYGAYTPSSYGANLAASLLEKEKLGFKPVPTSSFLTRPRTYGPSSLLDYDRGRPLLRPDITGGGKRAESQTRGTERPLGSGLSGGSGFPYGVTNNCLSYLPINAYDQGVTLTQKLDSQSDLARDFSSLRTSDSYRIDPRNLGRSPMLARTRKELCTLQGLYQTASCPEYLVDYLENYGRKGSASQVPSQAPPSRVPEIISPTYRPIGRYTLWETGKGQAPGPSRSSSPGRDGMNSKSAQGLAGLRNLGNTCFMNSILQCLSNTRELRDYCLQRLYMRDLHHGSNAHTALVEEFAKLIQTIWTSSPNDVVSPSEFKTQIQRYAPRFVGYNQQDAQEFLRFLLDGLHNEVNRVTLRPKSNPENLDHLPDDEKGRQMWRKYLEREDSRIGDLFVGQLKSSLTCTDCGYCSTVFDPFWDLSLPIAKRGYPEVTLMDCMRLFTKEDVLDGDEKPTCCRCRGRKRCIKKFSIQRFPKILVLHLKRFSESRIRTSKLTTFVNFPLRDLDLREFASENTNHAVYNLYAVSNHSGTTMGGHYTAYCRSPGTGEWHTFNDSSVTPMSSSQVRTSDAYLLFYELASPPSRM

SMILES | Potency
Cc1ccc(-c2cc(C(=O)Nc3ncco3)c3ccccc3n2)cc1C | 3.43 µM (active)
